Records with an inconclusive call do not appear. Activity calls are given as the source filed them. The rule behind the calls is not given here.
Biological target: Beta-2 adrenergic receptor (Homo sapiens) (UniProt P07550)
Assay: qHTS for antagonists of the Thyroid Stimulation Hormone Receptor: Hit Validation with Beta-2 Adrenergic Receptor
Conditions: B2AR-expressing cells, cAMP HTRF, antagonist counterscreen; active compounds read high
Excerpt: The thyroid-stimulating hormone receptor (TSHR) is a member of the 7 trans-membrane-spanning receptor (7TMR) family of cell surface receptors. TSHR-mediated hyperthyroidism is important in thyroid pathology. The development of small molecule antagonists of TSHR may lead to therapeutic approaches for TSHR-mediated hyperthyroidism caused by constitutively activating mutations or stimulating auto-antibodies associated with Graves' disease. Graves' disease is the leading cause of hyperthyroidism and is caused by autoantibodies that stimulate TSHR (TsAbs) causing thyroid growth and unregulated overproduction of thyroid hormones and existing treatments have liabilities (agranulocytosis). In addition, TSHRs are known to be expressed in multiple extrathyroidal tissues including bone, brain, kidney, testis, fat and cells of the immune system but the role of the TSHR in these tissues is not clear. Therefore, TSHR antagonists/inverse agonists could be used as probes of extrathyroidal TSHR function. Finally, TSHR inverse agonists, which are a subclass of antagonists that inhibit agonist-independent (or basal or constitutive) TSHR signaling, could be used to inhibit TSH-independent signaling in patients with recurrent or metastatic thyroid cancer who are receiving thyroid hormone to suppress TSH. […]

Chain of Beta-2 adrenergic receptor (Homo sapiens) (P07550 whole entry, looked up): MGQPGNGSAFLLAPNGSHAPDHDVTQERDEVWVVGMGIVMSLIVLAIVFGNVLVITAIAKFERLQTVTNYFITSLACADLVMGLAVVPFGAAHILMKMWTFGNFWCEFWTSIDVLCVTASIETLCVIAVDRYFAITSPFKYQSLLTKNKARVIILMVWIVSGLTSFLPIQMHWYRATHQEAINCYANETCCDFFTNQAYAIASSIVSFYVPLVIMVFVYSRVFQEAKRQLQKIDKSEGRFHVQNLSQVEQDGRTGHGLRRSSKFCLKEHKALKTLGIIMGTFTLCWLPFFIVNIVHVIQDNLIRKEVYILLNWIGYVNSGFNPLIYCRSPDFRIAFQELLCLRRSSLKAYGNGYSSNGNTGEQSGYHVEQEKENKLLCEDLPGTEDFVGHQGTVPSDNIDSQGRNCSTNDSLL

## N#CC(C#N)=NNc1ccc(-n2ccc(C(F)(F)F)n2)cc1
  max inhibition: 91.9% (active)

Reference: PubChem BioAssay AID602447 (National Center for Advancing Translational Sciences (NCATS), 2012)
